Results taken from PubChem BioAssay (NCATS).
Several values for one entry are separate records, joined by “and”; a condition that tells them apart may be missing. Equal values may be shown once. Records with an inconclusive call do not appear. Activity calls are given as the source filed them. Calls come from the whole dose curve; as a rule, active = well fitted curve in the direction sought with a large enough effect; inconclusive = small, poorly fitted or top-dose-only effect, or another doubt; inactive = no such curve, though single readings can be large; an effect the other way counts as inactive or inconclusive.

Assays:
[1] = molecular target: Cellular tumor antigen p53 (Homo sapiens) (UniProt P04637); assay: Primary qHTS for small molecule compounds that upregulate eGFP-tagged delta133p53alpha (in N-terminal) cells. (AID 2060322); conditions: NCI-H358 eGFP-delta133p53alpha fluorescence, 24 h; activation: active compounds read high; note: nearly all actives have a fitted effect of over 75% in size; note: potency is the fitted concentration of half-maximal effect;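 for activation: series mostly up to about 56 µM; 0% = DMSO vehicle and 100% = reference activator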
Summary of the method: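 NCI-H358 cells pre-induced 24 h with 10 ng/ml doxycycline to express N-terminal eGFP-delta133p53alpha, then dosed 24 h at 37C without doxycycline; fixed, Hoechst-stained, GFP intensity by laser scanning cytometry, normalized to DMSO (0%) and 57.5 uM 5-azacytidine (100%).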

[2] = molecular target: Aldehyde dehydrogenase, mitochondrial (Homo sapiens) (UniProt P05091); assay: qHTS for Inhibitors of the Aldehyde Dehydrogenase Family (ALDH2) Primary screen (AID 2061308);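 note: plate controls were vehicle for no effect and reference inhibitor for full effect; nearly all actives have a fitted effect of over 55% in size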
[3] = molecular target: Retinaldehyde dehydrogenase 3 (Homo sapiens) (UniProt P47895); assay: qHTS for Inhibitors of the Aldehyde Dehydrogenase Family (ALDH1A3) Validation screen (AID 2061312); note: % is set by controls: 0 for no effect and ±100 for the full control effect; nearly all actives have a fitted effect of over 45% in size
[4] = molecular target: Retinaldehyde dehydrogenase 3 (Homo sapiens) (UniProt P47895); assay: qHTS for Inhibitors of the Aldehyde Dehydrogenase Family (ALDH1A3) Primary screen (AID 2061315);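 note: plate controls were DMSO vehicle for no effect and reference inhibitor for full effect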
[5] = BET inhibitor-based combinations targeting novel dependencies in MECOM-rearranged (r) AML: SET-2 cell line (AID 2202231); conditions: SET-2 AML cells viability, CellTiter-Glo luminescence, 48 h; viability: active compounds read low, concentration not given here; note: nearly all actives have a fitted effect of over 35% in size; note: potency is the fitted concentration of half-maximal effect;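 for viability: plate controls were DMSO treated cells for no effect and wells without cells for full effect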
Summary of the method: (§1)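 Each compound was tested at eleven concentrations on cells seeded at 500/well. After two days' incubation, ATP-based luminescence reported viability; responses relative to DMSO and blank wells yielded AUC and cell-line-centred Z-AUC.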

[6] = BET inhibitor-based combinations targeting novel dependencies in MECOM-rearranged (r) AML: OCI-AML3 cell line (AID 2202232); conditions: Potency: OCI-AML3 viability; note: nearly all actives have a fitted effect of over 35% in size; note: potency is the fitted concentration of half-maximal effect
Summary of the method: as §1

[7] = BET inhibitor-based combinations targeting novel dependencies in MECOM-rearranged (r) AML: MV-4-11 cell line (AID 2202233); note: nearly all actives have a fitted effect of over 45% in size; note: potency is the fitted concentration of half-maximal effect
Summary of the method: (§2)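 First, 500 cells per well were seeded; next, drugs were pinned as 11-point doses; then plates sat 48 hr in the incubator; finally CellTiter-Glo was added and luminescence read, with AUC and Z-AUC computed.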

[8] = BET inhibitor-based combinations targeting novel dependencies in MECOM-rearranged (r) AML: HNT-34 cell line (AID 2202234); note: nearly all actives have a fitted effect of over 35% in size; note: potency is the fitted concentration of half-maximal effect
Summary of the method: as §2

[9] = BET inhibitor-based combinations targeting novel dependencies in MECOM-rearranged (r) AML: UCSD-AML1 cell line (AID 2202235); note: nearly all actives have a fitted effect of over 40% in size; note: potency is the fitted concentration of half-maximal effect
Summary of the method: as §2

[10] = BET inhibitor-based combinations targeting novel dependencies in MECOM-rearranged (r) AML: AML-191 cell line (AID 2202236; note: nearly all actives have a fitted effect of over 35% in size; note: potency is the fitted concentration of half-maximal effect)
Summary of the method: as §1

[11] = BET inhibitor-based combinations targeting novel dependencies in MECOM-rearranged (r) AML: AML-194 cell line (AID 2202237; note: nearly all actives have a fitted effect of over 40% in size; note: potency is the fitted concentration of half-maximal effect)
Summary of the method: as §1

Chain of Cellular tumor antigen p53 (Homo sapiens) (P04637 whole entry, looked up): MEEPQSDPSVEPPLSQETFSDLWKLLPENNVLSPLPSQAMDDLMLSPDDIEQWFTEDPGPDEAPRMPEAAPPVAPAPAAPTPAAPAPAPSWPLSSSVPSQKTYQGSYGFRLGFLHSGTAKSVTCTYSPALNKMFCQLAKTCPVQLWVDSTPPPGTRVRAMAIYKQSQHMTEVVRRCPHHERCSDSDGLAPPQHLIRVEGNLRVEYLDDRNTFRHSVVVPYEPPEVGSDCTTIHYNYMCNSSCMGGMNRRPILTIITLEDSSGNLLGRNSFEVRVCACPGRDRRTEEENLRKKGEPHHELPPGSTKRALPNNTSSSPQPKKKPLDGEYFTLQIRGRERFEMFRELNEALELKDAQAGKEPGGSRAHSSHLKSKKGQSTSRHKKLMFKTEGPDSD

C[C@H]1CN(C[C@H](Cc2ccccc2)C(=O)NCC(=O)O)CC[C@@]1(C)c1cccc(O)c1
inactive: activation [1] 7.64% | Potency [2] | Potency [3] | Potency [4] | viability [5] 120% | Potency [6] | Potency [7] | Potency [8] | Potency [9] | Potency [10] | Potency [11]

Cc1[nH]c(/C=C2\C(=O)Nc3ccc(S(=O)(=O)N(C)c4cccc(Cl)c4)cc32)c(C)c1C(=O)N1CCN(C)CC1
inactive: activation [1] -19.1% | Potency [2] | Potency [3] | Potency [4]
active: Potency [5] 20.9 µM | Potency [6] 10.5 µM | Potency [7] 4.68 µM | Potency [8] 16.6 µM | Potency [10] 7.42 µM | Potency [11] 7.42 µM

C[C@@]1(c2cc(-c3cncnc3)c(F)cc2F)CCSC(N)=N1
inactive: activation [1] 19.2% and -1.91% | Potency [2] | Potency [3] | Potency [4] | viability [5] 111% | Potency [6] | Potency [7] | Potency [8] | Potency [9] | Potency [11]

O=P(O)(O)C(O)(Cc1cccnc1)P(=O)(O)O
inactive: activation [1] 20.9% and -4.4% and 7.64% | Potency [2] | Potency [3] | Potency [4] | viability [5] 110% | Potency [6] | Potency [7] | Potency [8] | Potency [9] | Potency [10] | Potency [11]

COc1ccc2nc3n[nH]c(C)c3c(NCCOCCO)c2c1
inactive: activation [1] 6.21% | Potency [2] | Potency [3] | Potency [4] | viability [5] 97% | Potency [6] | Potency [7] | Potency [8] | Potency [9] | Potency [10]

O=C(O)CCn1c2c(c3ccccc31)C[C@H](NS(=O)(=O)c1ccc(F)cc1)CC2
inactive: activation [1] 0.565% and -1.83% and 6.68% | Potency [2] | Potency [3] | Potency [4] | viability [5] 105% | Potency [6] | Potency [7] | Potency [8] | Potency [9] | Potency [11]

c1cc(Nc2cc(C3CC3)[nH]n2)nc(Nc2ccc3nc[nH]c3c2)n1
active: Potency [1] 0.849 µM | Potency [5] 0.662 µM | Potency [6] 0.263 µM | Potency [7] 0.0525 µM | Potency [8] 0.263 µM | Potency [9] 0.332 µM | Potency [10] 0.235 µM | Potency [11] 0.372 µM
inactive: Potency [2] | Potency [3] | Potency [4]

O=C(c1ccc(C(=O)N2CCC(N3CCCC3)CC2)c(Nc2ccccc2)c1)N1CCC(N2CCCC2)CC1
inactive: activation [1] 3.03% and -7.82% | Potency [2] | Potency [3] | Potency [4] | viability [5] 111% | Potency [6] | Potency [8] | Potency [9] | Potency [10] | Potency [11]
active: Potency [7] 9.34 µM

Cc1c(F)cc(C(=O)NC2CC2)cc1-c1ccc(C(=O)NCC(C)(C)C)cn1
inactive: activation [1] 2.86% | Potency [2] | Potency [3] | Potency [4] | viability [5] 92.7% | Potency [6] | Potency [7] | Potency [8] | Potency [9] | Potency [10] | Potency [11]

Fc1ccc2[nH]ccc2c1-c1nc(N2CCOCC2)c2sc(CN3CCN(CC4CC4)CC3)cc2n1
inactive: activation [1] 22% | Potency [2] | Potency [3] | Potency [4]
active: Potency [5] 23.5 µM | Potency [6] 11.8 µM | Potency [7] 14.8 µM | Potency [8] 18.6 µM | Potency [9] 16.6 µM | Potency [10] 10.5 µM | Potency [11] 8.33 µM

CC(C)(OCc1nn(Cc2ccccc2)c2ccccc12)C(=O)O
inactive: activation [1] -10.7% and 1.91% | Potency [2] | Potency [3] | Potency [4] | viability [5] 104% | Potency [6] | Potency [7] | Potency [8] | Potency [9] | Potency [10] | Potency [11]

COc1cccc2c(NCc3ccccc3)nc(-n3c(N)nc4ccccc43)nc12
active: Potency [5] 7.42 µM | Potency [6] 3.32 µM | Potency [7] 7.42 µM | Potency [8] 3.72 µM | Potency [9] 4.17 µM | Potency [10] 2.95 µM | Potency [11] 2.63 µM
inactive: activation [1] -21.2% | Potency [2] | Potency [3] | Potency [4]

CCOCc1nc2c(N)nc3ccccc3c2n1CC(C)(C)O
inactive: activation [1] 4.77% | Potency [2] | Potency [3] | Potency [4] | viability [5] 108% | Potency [6] | Potency [7] | Potency [8] | Potency [9] | Potency [11]

Cc1cccc(-c2nn3c(c2-c2ccnc4ccc(C(N)=O)cc24)CCC3)n1
inactive: activation [1] -7.16% | Potency [2] | Potency [3] | Potency [4] | viability [5] 108% | Potency [6] | Potency [7] | Potency [8] | Potency [9] | Potency [10] | Potency [11]

CC(C)(C)c1cc(C(=O)O)c(NC(=O)Nc2ccc3[nH]ncc3c2)s1
active: Potency [7] 18.6 µM
inactive: activation [1] 7.87% and -13.8% | Potency [2] | Potency [3] | Potency [4] | viability [5] 118% | Potency [6] | Potency [8] | Potency [10] | Potency [11]

COCCN1CCN(Cc2ccc(-c3n[nH]c4c3C(=O)c3c(NC(=O)NN5CCOCC5)cccc3-4)cc2)CC1
inactive: Potency [2] | Potency [3] | Potency [4]
active: Potency [1] 0.0757 µM | Potency [5] 0.417 µM | Potency [6] 0.166 µM | Potency [7] 0.0263 µM | Potency [8] 0.166 µM | Potency [9] 0.148 µM | Potency [10] 0.186 µM | Potency [11] 0.332 µM

OC[C@H]1O[C@@H](Oc2cc(O)cc(/C=C/c3ccc(O)cc3)c2)[C@H](O)[C@@H](O)[C@@H]1O
inactive: activation [1] -6.21% | Potency [2] | Potency [3] | Potency [4] | viability [5] 115% | Potency [6] | Potency [7] | Potency [8] | Potency [9] | Potency [10] | Potency [11]

CN1CCN(Cc2ccc(NC(=O)Nc3ccc(Oc4cc(NC(=O)C5CC5)ncn4)cc3)cc2C(F)(F)F)CC1
inactive: Potency [2] | Potency [3] | Potency [4]
active: Potency [1] 0.968 µM | Potency [5] 0.742 µM | Potency [6] 0.372 µM | Potency [7] 0.0037 µM | Potency [8] 0.0468 µM | Potency [9] 0.372 µM | Potency [10] 0.59 µM | Potency [11] 0.833 µM

COc1ccc2cc(OCC3(C(=O)O)CN(C(=O)c4ccc(F)cc4)C3)ccc2c1
inactive: activation [1] 2.86% | Potency [2] | Potency [3] | Potency [4] | viability [5] 113% | Potency [6] | Potency [8] | Potency [9] | Potency [10] | Potency [11]

NS(=O)(=O)OC[C@@H]1C[C@@H](n2ccc3c(N[C@H]4CCc5ccccc54)ncnc32)C[C@@H]1O
inactive: activation [1] -7.64% and -2.39% | Potency [2] | Potency [3] | Potency [4]
active: Potency [5] 0.525 µM | Potency [7] 0.209 µM | Potency [8] 0.372 µM | Potency [9] 0.59 µM | Potency [10] 0.934 µM | Potency [11] 0.934 µM
